Experimental data: PubChem BioAssay (EPA / NIEHS)
Inconclusive results are not listed. Calls of active or inactive are those of the source. How the source made its calls, unless noted: active means hit-call score of the fitted dose curve at least 0.9, where 1 is the maximum; inactive means score below 0.9.

Tests used:
[1] = read-out: Interleukin 6 (IL6), IL6 (gene 3569); assay: BSK_BT_xIL6: BioMAP Diversity Plus: BT Assay for Interleukin 6 (IL6) Biomarker Activity (AID 2284228); conditions: primary human B cells with PBMC
Outline: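 Human B cell/PBMC co-culture; secreted IL-6 quantified by Luminex xMAP 24 h after chemical dosing, fitted relative to DMSO. Parallel PBMC viability by Alamar Blue after 1 h pretreatment, 20 ng/mL SEB and TSST-1, 90 h incubation.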

[2] = read-out: Tumor necrosis factor (Homo sapiens) (UniProt P01375); assay: BSK_BT_xTNFa: BioMAP Diversity Plus: BT Assay for Tumor necrosis factor alpha (TNF-alpha) Biomarker Activity (AID 2284230); conditions: primary human B cells with PBMC
Outline: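 Endpoint derived in the positive direction versus DMSO vehicle. Cells: B cells together with PBMC, exposed 24 h before TNF-alpha in the medium was read on the Luminex xMAP platform.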

[3] = read-out: Vascular cell adhesion molecule 1 (VCAM1), VCAM1 (gene 7412); assay: BSK_MyoF_VCAM1: BioMAP Diversity Plus: MyoF Assay for Vascular cell adhesion molecule 1 (VCAM1) Biomarker Activity (AID 2284231); conditions: primary human lung fibroblasts
Outline: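 Primary human lung fibroblasts (BioMAP MyoF system) dosed with chemical, VCAM-1 measured by ELISA 24 hours later. Fitted in the positive direction against DMSO; parallel SRB staining assessed cytotoxicity.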

[4] = read-out: Collagen I, COL1A1 (gene 1277); assay: BSK_MyoF_CollagenI: BioMAP Diversity Plus: MyoF Assay for Collagen I Biomarker Activity (AID 2284238); conditions: primary human lung fibroblasts
Outline: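 Primary human lung fibroblasts (MyoF system) treated 24 h; Collagen I quantified by ELISA and fitted in positive direction against DMSO. Parallel SRB total-protein staining assessed overt cytotoxicity.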

[5] = read-out: Interleukin 17F (IL17F), IL17F (gene 112744); assay: BSK_BT_xIL17F: BioMAP Diversity Plus: BT Assay for Interleukin 17F (IL17F) Biomarker Activity (AID 2284243); conditions: primary human B cells with PBMC
Outline: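 Human PBMC co-cultured with B cells, compound exposure 24 h; secreted IL-17F quantified by Luminex xMAP, referenced to DMSO control. PBMC viability measured in parallel by Alamar Blue reduction.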

[6] = read-out: Actin alpha 1 (ACTA1), ACTA1 (gene 58); assay: BSK_MyoF_ACTA1: BioMAP Diversity Plus: MyoF Assay for Actin alpha 1 (ACTA1) Biomarker Activity (AID 2284244); conditions: primary human lung fibroblasts
Outline: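 Cells were exposed to chemical for 24 h before a-SMA levels were quantified by ELISA in human lung fibroblasts. Increases were fitted against DMSO as negative control; parallel SRB staining (0.1% after 10% TCA fixation, 560 nm) assessed cytotoxicity.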

[7] = read-out: Basic fibroblast growth factor (bFGF), FGF2 (gene 2247); assay: BSK_MyoF_bFGF: BioMAP Diversity Plus: MyoF Assay for Basic fibroblast growth factor (bFGF) Biomarker Activity (AID 2284246); conditions: primary human lung fibroblasts
Outline: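 Chemicals are added to human lung fibroblast cultures and incubated 24 h. bFGF is then measured by ELISA, while parallel cultures receive SRB staining for total protein as a cytotoxicity check. Data are fitted upward against DMSO.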

[8] = read-out: Collagen IV, COL4A1 (gene 1282); assay: BSK_MyoF_CollagenIV: BioMAP Diversity Plus: MyoF Assay for Collagen IV Biomarker Activity (AID 2284247); conditions: primary human lung fibroblasts
Outline: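 Human lung fibroblast system, 24 h chemical exposure. Endpoint: Collagen IV by ELISA, upward fit vs DMSO.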

[9] = read-out: Interleukin-8 (IL8), CXCL8 (gene 3576); assay: BSK_MyoF_IL8: BioMAP Diversity Plus: MyoF Assay for Interleukin-8 (IL8) Biomarker Activity (AID 2284261); conditions: primary human lung fibroblasts
Outline: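 Human lung fibroblast (MyoF system) cultures dosed for 24 h, then IL-8 measured by ELISA. Response taken relative to DMSO; parallel SRB total-protein staining for cytotoxicity.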

Decorin, DCN (gene 1634) = assay: BSK_MyoF_Decorin: BioMAP Diversity Plus: MyoF Assay for Decorin Biomarker Activity (AID 2284265); conditions: primary human lung fibroblasts
Outline: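 Human lung fibroblast cultures were dosed for 24 h, and decorin was then measured by ELISA. Parallel cultures were stained with sulforhodamine B for total protein as a cytotoxicity check. Gain of signal was fitted relative to DMSO.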

[10] = BSK_MyoF_SRB: Viability Assessment in the BioMAP Diversity Plus: MyoF Assay (AID 2284267); conditions: primary human lung fibroblasts;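 further: total protein by SRB absorbance in parallel cultures as cytotoxicity measure; cells assessed 24 h after compound addition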
Outline: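 Confluent human lung fibroblasts were exposed to test chemicals for 24 h. Parallel wells were then fixed in 10% TCA, stained with 0.1% sulforhodamine B and measured at 560 nm. DMSO served as baseline for curve fitting.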

[11] = molecular target: human Retinoic Acid Receptor beta (RARb), RARB (gene 5915) (UniProt P10826); assay: ATG_RARb_TRANS: Attagene TRANS-FACTORIAL HepG2 Assay for human Retinoic Acid Receptor beta (AID 2283004; active means hit-call score of the fitted dose curve at least 0.9, where 1 is the maximum)
Outline: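 HepG2 cells were transiently transfected with GAL4-UAS reporter units that report activity of exogenous chimeric NR-Gal4 proteins, then exposed to compound for 24 h. Reporter mRNA was quantified by RT-PCR with capillary electrophoresis fluorescence, as gain of signal over DMSO.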

[12] = CCTE_Harrill_HTTr_CellCount_MCF7: CCTE's Cell Proliferation Assessment for the High-Throughput Transcriptomics (HTTr) Platform, Harrill Lab (AID 2284012; active means hit-call score of the fitted dose curve at least 0.9, where 1 is the maximum;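 further: cells exposed to compound for six hours; intended direction is loss of nuclei count meaning fewer cells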)
Outline: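 Cell count served as viability reporter: loss of Hoechst-stained nuclei, counted by high content imaging, marks decreased growth or survival. Exposure was 6 h in MCF-7 cells across eight concentrations, with DMSO as baseline.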

[13] = molecular target: Glucocorticoid receptor (Homo sapiens) (UniProt P04150); assay: ATG_GR_TRANS: Attagene TRANS-FACTORIAL HepG2 Assay for human Glucocorticoid Receptor (GR) (AID 2282978; active means hit-call score of the fitted dose curve at least 0.9, where 1 is the maximum;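 further: activators score as hits since higher reporter transcript over DMSO is fitted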); conditions: HepG2 Attagene TRANS GR reporter, mRNA transcription
Outline: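 In this trans-factorial format, exogenous NR-GAL4 chimeric proteins in transfected HepG2 cells regulate GAL4-UAS reporter transcription. After 24 h treatment, reporter mRNA induction relative to DMSO is read by RT-PCR and capillary electrophoresis.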

[14] = molecular target: human Retinoic Acid Receptor gamma (RARg), RARG (gene 5916) (UniProt P13631); assay: ATG_RARg_TRANS: Attagene TRANS-FACTORIAL HepG2 Assay for human Retinoic Acid Receptor gamma (RARg) (AID 2283009; active means hit-call score of the fitted dose curve at least 0.9, where 1 is the maximum)
Outline: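 TRANS format measured activity of exogenous NR-GAL4 fusion (RARg) in transfected HepG2 liver cells after 24 h dosing. Induced reporter RNA was detected by RT-PCR/capillary electrophoresis fluorescence, analysed in the positive direction against DMSO.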

[15] = molecular target: human RAR-related Orphan Receptor beta (RORb), RORB (gene 6096) (UniProt Q92753); assay: ATG_RORb_TRANS: Attagene TRANS-FACTORIAL HepG2 Assay for human RAR-related Orphan Receptor beta (RORb) (AID 2283010; active means hit-call score of the fitted dose curve at least 0.9, where 1 is the maximum)
Outline: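 Transfect HepG2 with multiple GAL4-UAS reporter transcription units; dose chemicals for 24 h; isolate RNA, reverse-transcribe and PCR-amplify reporter sequences; label, digest and resolve fragments by capillary electrophoresis; fit increases relative to DMSO.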

[16] = molecular target: Retinoic acid receptor alpha (Homo sapiens) (UniProt P10276); assay: ATG_RARa_TRANS: Attagene TRANS-FACTORIAL HepG2 Assay for human Retinoic Acid Receptor alpha (RARa) (AID 2283005; active means hit-call score of the fitted dose curve at least 0.9, where 1 is the maximum)
Outline: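 Reporter transcripts, measured by RT-PCR with fluorescent labeling and capillary electrophoresis after 24 h dosing, reflect activity of an exogenous human RARa–GAL4 fusion in transiently transfected HepG2. Fitted for increase relative to DMSO.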

[17] = test system: Thyroperoxidase (TPO), gene 54314; assay: CCTE_Simmons_AUR_rTPO: CCTE's Amplex UltraRed Assay for Thyroperoxidase (TPO) Inhibition, Simmons Lab (AID 2283662; active means hit-call score of the fitted dose curve at least 0.9, where 1 is the maximum;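 further: potency for loss of signal meaning inhibition of peroxidase activity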)
Outline: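 Endpoint is decreased Amplex UltraRed fluorescence after a 30-min, 37C reaction of rat thyroid microsomes with 300 uM H2O2. Eight test concentrations (5 nM–87.5 uM final) in 0.5% DMSO, three biological replicates each.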

[18] = molecular target: Luciferin 4-monooxygenase (Photinus pyralis) (UniProt P08659); assay: CCTE_Simmons_QuantiLum_inhib_2: CCTE's Firefly Luciferase Inhibition Assay, Simmons Lab (AID 2283767; active means hit-call score of the fitted dose curve at least 0.9, where 1 is the maximum;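 on AC50: potency for inhibitors that lower luciferase luminescence relative to DMSO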)
Outline: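 First, 5 ng purified luciferase in phosphate buffer with BSA is dispensed per well. Next, test chemicals (5 nM to 87.5 uM final, 0.5% DMSO) are added and incubated 30 min at 37C in darkness. Finally, luciferin reagent is injected and luminescence read kinetically.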

Measured: AC50

Chain of human RAR-related Orphan Receptor beta (RORb), RORB (gene 6096) (Q92753 whole entry, looked up, the tested form may be a part): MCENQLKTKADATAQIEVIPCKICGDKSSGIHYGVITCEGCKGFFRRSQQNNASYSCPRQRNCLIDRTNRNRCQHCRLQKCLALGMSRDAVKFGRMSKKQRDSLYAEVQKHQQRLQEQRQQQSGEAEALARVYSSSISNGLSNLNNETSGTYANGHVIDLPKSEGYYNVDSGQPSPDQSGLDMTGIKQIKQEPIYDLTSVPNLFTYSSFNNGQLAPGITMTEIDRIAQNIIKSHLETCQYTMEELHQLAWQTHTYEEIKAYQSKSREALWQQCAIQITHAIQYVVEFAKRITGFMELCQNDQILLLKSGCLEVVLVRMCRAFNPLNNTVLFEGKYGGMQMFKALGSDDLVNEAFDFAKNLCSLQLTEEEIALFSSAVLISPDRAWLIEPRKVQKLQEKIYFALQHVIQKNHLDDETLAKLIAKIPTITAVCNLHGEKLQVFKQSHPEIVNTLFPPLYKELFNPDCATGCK
Chain of human Retinoic Acid Receptor beta (RARb), RARB (gene 5915) (P10826 whole entry, looked up, the tested form may be a part): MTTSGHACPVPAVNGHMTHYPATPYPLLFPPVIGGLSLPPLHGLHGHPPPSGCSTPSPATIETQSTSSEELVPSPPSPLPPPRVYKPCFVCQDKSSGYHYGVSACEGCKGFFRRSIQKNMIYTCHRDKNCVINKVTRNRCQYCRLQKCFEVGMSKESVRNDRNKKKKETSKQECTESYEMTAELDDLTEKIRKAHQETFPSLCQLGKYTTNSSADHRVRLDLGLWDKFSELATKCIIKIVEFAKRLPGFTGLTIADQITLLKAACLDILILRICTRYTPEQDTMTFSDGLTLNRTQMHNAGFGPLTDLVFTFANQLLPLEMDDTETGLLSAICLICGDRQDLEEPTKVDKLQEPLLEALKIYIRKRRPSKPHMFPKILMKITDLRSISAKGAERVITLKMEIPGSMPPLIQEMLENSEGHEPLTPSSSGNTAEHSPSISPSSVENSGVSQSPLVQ
Chain of human Retinoic Acid Receptor gamma (RARg), RARG (gene 5916) (P13631 whole entry, looked up, the tested form may be a part): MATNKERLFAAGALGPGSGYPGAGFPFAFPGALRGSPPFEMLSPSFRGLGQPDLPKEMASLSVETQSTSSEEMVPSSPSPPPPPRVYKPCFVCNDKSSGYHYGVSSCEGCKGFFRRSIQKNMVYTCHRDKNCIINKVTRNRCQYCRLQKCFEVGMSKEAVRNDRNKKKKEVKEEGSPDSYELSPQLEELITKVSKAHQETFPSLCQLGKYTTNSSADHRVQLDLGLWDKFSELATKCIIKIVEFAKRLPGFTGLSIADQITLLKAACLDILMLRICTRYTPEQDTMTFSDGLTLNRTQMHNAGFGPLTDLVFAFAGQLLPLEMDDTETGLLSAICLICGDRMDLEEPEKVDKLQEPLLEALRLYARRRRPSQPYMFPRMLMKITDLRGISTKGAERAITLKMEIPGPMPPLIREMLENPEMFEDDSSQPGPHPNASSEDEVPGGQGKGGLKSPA
Chain of Retinoic acid receptor alpha (Homo sapiens) (P10276 whole entry, looked up, the tested form may be a part): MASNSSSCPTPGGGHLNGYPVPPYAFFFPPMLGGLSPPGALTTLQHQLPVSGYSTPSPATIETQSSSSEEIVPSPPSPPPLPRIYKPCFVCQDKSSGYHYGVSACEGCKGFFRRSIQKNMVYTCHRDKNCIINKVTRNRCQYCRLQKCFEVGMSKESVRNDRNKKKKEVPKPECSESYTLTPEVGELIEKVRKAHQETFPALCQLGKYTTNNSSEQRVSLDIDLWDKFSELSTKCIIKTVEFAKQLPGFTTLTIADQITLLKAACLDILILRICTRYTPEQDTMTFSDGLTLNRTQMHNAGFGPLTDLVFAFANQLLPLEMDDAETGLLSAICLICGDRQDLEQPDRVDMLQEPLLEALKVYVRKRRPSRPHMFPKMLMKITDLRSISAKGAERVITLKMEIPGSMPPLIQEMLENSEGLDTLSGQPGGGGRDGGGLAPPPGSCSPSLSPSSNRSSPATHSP
Chain of Luciferin 4-monooxygenase (Photinus pyralis) (P08659 whole entry, looked up): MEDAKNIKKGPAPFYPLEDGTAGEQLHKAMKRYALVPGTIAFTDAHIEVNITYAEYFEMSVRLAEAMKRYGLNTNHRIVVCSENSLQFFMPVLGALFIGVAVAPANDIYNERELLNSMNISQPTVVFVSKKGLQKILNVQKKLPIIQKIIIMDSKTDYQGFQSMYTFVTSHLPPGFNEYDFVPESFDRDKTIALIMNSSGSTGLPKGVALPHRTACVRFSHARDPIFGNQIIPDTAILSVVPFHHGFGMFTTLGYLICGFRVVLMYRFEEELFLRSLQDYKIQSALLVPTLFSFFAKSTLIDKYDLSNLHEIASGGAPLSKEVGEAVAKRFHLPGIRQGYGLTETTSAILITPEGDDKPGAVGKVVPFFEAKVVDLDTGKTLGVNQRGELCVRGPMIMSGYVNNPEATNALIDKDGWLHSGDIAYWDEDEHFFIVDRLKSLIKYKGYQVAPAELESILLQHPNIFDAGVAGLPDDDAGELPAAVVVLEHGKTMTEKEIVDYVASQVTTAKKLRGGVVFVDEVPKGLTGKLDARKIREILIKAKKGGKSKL
Chain of Tumor necrosis factor (Homo sapiens) (P01375 whole entry, looked up): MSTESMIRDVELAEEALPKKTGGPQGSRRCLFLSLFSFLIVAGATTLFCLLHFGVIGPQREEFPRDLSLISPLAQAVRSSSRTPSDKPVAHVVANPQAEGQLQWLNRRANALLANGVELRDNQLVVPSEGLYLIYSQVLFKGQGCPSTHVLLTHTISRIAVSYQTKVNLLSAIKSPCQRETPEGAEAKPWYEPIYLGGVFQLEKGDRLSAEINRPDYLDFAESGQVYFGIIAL
Chain of Glucocorticoid receptor (Homo sapiens) (P04150 whole entry, looked up, the tested form may be a part): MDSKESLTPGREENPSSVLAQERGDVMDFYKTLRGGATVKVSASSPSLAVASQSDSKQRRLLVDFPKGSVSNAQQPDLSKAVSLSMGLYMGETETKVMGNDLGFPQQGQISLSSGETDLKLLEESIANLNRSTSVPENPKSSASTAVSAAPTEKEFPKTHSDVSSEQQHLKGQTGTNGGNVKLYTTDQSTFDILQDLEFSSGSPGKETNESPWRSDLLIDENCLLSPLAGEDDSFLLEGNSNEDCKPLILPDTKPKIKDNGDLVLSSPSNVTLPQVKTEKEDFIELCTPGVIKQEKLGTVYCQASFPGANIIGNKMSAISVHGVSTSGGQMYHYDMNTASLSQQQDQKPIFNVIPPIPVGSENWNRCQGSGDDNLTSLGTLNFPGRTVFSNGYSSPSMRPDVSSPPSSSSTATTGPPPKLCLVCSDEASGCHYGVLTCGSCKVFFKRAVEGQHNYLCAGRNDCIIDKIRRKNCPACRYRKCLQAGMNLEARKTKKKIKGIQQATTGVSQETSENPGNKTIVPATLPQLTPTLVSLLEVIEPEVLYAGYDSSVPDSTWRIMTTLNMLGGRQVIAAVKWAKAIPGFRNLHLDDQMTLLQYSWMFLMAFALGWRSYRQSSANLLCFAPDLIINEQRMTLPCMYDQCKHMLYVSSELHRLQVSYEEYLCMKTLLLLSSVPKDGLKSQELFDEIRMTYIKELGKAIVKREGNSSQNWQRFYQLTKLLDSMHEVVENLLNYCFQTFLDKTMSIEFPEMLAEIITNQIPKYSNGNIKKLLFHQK

CC(C)CCCCCCCOP(=O)(Oc1ccccc1)Oc1ccccc1
active: [1] 26.1 µM | [2] 31.3 µM | [3] 8.84 µM | [4] 8.57 µM | [5] 25.5 µM | [6] 8.22 µM | [7] 20 µM | [9] 5.07 µM | Decorin, DCN (gene 1634) 8.75 µM | [10] 11.3 µM
inactive: [8]

CCC(Br)(CC)C(=O)NC(N)=O
inactive: [11]

Cl/C=C\CCl
inactive: [12]

O=C(O)C(Br)Br
inactive: [13]

C=C(Cl)CCl
inactive: [13] | [14]

CC(C)(C)C(=O)CCl
active: [3] 20 µM
not listed: [11] | [13] | [14] | [16] | [17] | [18]
inactive: all other assays above

C=CCN(CC=C)C(=O)C(Cl)Cl
not listed: [11] | [12] | [13] | [14] | [15] | [16] | [17] | [18]
inactive: all other assays above

Nc1ccccc1C(=O)OCCc1ccccc1
inactive: [11] | [16] | [15]

[N-]=[N+]=CC(=O)OC[C@H](N)C(=O)O
inactive: [16]

CCOP(=O)(OCC)OCC
inactive: [11] | [16] | [14] | [15]

O=C(CCl)c1ccccc1
inactive: [13] | [11] | [16] | [14] | [18]
active: [17] 43.8 µM

CC(O)CN(CC(C)O)CC(C)O (centres undefined)
inactive: [15]

[CH3][Sn]([Cl])([Cl])[Cl]
inactive: [15]

S=c1[nH]c2ccccc2[nH]1
active: [17] 0.0688 µM | [18] 2.02 µM

CC(C)(c1cc(Cl)c(O)c(Cl)c1)c1cc(Cl)c(O)c(Cl)c1
inactive: [18] | [1] | [2] | [5] | [8] | Decorin, DCN (gene 1634)
active: [17] 19.8 µM | [4] 5.31 µM | [6] 6.18 µM | [7] 30.9 µM | [9] 34 µM | [10] 16.5 µM

O=P1(NCCCl)OCCCN1CCCl (centres undefined)
not listed: [11] | [12] | [14] | [15] | [17] | [18]
inactive: all other assays above

O=C(O)CCl
active: [17] 18.1 µM
inactive: [18]

O=[N+]([O-])C=Cc1ccccc1
active: [1] 5.28 µM | [2] 8.35 µM | [3] 11.1 µM | [4] 14.2 µM | [5] 5.05 µM | [6] 12.3 µM | [7] 11.9 µM | [8] 3.97 µM | [9] 9.76 µM | [10] 20 µM
inactive: [15] | Decorin, DCN (gene 1634)

O=C1C(Cl)=C(Cl)C(=O)C(Cl)=C1Cl
active: [1] 30.3 µM | [2] 20 µM | [3] 20.5 µM | [4] 16.6 µM | [5] 28.8 µM | [6] 23.8 µM | [7] 30.9 µM | [8] 25 µM | [9] 32 µM | [10] 29.6 µM
inactive: [14] | Decorin, DCN (gene 1634)
